Consider one sequence from PMC7862700, “An all-to-all approach to the identification of sequence-specific readers for epigenetic DNA modifications on cytosine”.

Experiment in all cases: DAPPL (digital affinity profiling via proximity ligation, sequencing); 10 mM Tris-HCl pH 7.5, 50 mM NaCl, 1 mM DTT, 4% glycerol, room temperature, 30 min; GST-TFs on glutathione beads, 16-mer random dsDNA library, 0.1% formaldehyde crosslink after washing; high values mean tight binding
In one assay the target is T1, FEV (Homo sapiens, UniProt Q99581 1-238).
T1 sequence: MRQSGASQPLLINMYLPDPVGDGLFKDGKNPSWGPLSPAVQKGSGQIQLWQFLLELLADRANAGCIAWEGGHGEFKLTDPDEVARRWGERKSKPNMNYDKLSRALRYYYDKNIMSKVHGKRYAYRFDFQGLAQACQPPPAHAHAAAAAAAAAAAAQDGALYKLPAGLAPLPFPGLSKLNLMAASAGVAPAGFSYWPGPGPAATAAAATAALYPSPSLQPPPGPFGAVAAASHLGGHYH
The note with it: protein: recombinant; tags: N-terminal GST; dsDNA, one strand shown. Summed up:
(§1)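 Beads coated with glutathione captured GST-fused human transcription factors that had been expressed in yeast, and the factors were then given DNA barcodes and pooled with a tag-only sample. The pools were incubated with 200 nmole of a random double-stranded 16-mer DNA library in Tris/NaCl/DTT/glycerol buffer for 30 min at room temperature, washed, crosslinked with 0.1% formaldehyde and proximity-ligated with BsaI/T4 ligase at 37 °C for 1 h. PCR amplification and Illumina NextSeq500 sequencing came last. Binding signal is each hexamer's read frequency for a factor divided by its frequency for the tag-only sample.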

The target of a further assay is ETV5 (Homo sapiens, UniProt P41161 1-510). The note with it: protein: recombinant; tags: N-terminal GST; dsDNA, one strand shown. Summed up: as §1
The next assay has as its target HSF1 (Homo sapiens, UniProt Q00613 1-529). The settings on record: protein: recombinant; tags: N-terminal GST; chain copies: 3; dsDNA, one strand shown. The procedure, abridged: as §1
Another assay addresses T2, SPIC (Homo sapiens, UniProt Q8N5J4 1-248).
T2 sequence: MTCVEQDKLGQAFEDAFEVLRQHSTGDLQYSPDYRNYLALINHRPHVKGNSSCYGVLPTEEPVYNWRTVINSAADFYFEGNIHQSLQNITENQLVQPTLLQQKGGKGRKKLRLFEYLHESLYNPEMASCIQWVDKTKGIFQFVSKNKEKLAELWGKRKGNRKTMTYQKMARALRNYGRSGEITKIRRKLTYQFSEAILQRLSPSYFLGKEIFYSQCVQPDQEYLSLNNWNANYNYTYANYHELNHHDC
The settings on record: protein: recombinant; tags: N-terminal GST; dsDNA, one strand shown. Summed up: as §1

For a further assay, the target named is ELF4 (Homo sapiens, UniProt Q99607 1-663). The settings on record: protein: recombinant; tags: N-terminal GST; dsDNA, one strand shown. Summed up:
as §1

A further assay concerns the target T3, ELK4 (Homo sapiens, UniProt P28324-2 1-405).
T3 sequence: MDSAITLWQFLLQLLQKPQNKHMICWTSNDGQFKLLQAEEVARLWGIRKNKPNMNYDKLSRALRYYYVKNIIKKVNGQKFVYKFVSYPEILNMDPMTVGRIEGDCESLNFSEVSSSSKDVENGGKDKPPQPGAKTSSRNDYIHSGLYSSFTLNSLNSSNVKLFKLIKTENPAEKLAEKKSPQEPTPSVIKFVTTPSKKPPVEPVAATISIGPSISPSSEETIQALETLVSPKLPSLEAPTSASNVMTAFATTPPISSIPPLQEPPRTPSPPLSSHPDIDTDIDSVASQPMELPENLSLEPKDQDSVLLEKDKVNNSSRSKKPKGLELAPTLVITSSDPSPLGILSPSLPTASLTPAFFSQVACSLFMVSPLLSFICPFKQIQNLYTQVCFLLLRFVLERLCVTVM
The note with it: protein: recombinant; tags: N-terminal GST; dsDNA, one strand shown. The procedure, abridged: as §1

In the next assay the target is T4, ETV2 (Homo sapiens, UniProt O00321 1-342).
T4 sequence: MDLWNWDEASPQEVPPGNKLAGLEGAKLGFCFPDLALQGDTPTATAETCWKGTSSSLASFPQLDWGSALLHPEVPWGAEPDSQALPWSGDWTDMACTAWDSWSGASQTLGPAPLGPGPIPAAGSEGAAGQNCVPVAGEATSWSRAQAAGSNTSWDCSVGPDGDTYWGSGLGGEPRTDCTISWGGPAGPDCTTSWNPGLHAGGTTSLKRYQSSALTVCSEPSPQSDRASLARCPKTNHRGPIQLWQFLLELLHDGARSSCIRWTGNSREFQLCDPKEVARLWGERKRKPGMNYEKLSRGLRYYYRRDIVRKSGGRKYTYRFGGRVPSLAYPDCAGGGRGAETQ
The settings on record: protein: recombinant; tags: N-terminal GST; dsDNA, one strand shown. The procedure, abridged:
as §1

A further assay addresses T5, ELF3 (Homo sapiens, UniProt P78545 1-371).
T5 sequence: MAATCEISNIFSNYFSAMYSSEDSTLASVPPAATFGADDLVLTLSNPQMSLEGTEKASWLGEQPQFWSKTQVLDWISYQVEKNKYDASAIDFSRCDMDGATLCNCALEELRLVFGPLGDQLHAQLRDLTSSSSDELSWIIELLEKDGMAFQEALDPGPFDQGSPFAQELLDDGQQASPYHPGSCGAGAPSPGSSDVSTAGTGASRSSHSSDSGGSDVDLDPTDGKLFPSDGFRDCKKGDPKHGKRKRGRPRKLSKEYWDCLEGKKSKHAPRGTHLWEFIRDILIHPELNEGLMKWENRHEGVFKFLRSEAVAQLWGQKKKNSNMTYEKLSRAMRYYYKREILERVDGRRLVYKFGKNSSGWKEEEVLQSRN
The note with it: protein: recombinant; tags: N-terminal GST; dsDNA, one strand shown. The procedure, abridged:
as §1

A further assay addresses CRX (Homo sapiens, UniProt O43186 1-299). The settings on record: protein: recombinant; tags: N-terminal GST; dsDNA, one strand shown. The procedure, abridged: as §1
For the next assay, the target named is ETV1 (Homo sapiens, UniProt P50549 1-477). The note with it: protein: recombinant; tags: N-terminal GST; dsDNA, one strand shown. The procedure, abridged:
as §1

For another assay, the target named is T6, ERF (Homo sapiens, UniProt P50548 1-548).
T6 sequence: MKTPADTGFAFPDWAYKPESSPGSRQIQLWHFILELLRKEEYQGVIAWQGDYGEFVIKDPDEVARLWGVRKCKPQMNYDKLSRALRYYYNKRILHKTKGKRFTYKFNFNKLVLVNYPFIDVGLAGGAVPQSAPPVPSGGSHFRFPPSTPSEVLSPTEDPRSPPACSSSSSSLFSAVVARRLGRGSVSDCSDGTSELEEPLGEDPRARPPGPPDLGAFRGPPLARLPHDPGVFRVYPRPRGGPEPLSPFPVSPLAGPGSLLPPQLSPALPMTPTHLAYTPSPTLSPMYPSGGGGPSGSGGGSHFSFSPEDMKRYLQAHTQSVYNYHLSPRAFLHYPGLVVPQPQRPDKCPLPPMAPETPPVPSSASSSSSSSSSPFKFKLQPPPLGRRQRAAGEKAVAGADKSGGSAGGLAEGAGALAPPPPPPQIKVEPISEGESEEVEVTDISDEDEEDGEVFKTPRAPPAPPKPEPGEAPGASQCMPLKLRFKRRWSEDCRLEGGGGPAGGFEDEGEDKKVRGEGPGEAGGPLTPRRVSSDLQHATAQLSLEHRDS
The settings on record: protein: recombinant; tags: N-terminal GST; dsDNA, one strand shown. The procedure, abridged:
as §1

The target in another assay is T7, ETV3L (Homo sapiens, UniProt Q6ZN32 1-361).
T7 sequence: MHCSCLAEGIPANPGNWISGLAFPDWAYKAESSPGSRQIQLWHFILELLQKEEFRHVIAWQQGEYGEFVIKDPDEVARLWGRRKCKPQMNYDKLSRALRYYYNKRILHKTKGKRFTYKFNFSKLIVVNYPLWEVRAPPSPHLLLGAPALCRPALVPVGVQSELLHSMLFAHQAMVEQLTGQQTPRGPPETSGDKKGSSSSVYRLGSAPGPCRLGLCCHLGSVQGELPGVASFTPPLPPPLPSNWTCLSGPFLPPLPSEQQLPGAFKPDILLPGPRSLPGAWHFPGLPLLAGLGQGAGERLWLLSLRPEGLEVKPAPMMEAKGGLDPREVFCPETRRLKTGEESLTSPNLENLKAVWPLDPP
The settings on record: protein: recombinant; tags: N-terminal GST; dsDNA, one strand shown. Summed up:
as §1

A further assay addresses T8, ETS2 (Homo sapiens, UniProt P15036 1-469).
T8 sequence: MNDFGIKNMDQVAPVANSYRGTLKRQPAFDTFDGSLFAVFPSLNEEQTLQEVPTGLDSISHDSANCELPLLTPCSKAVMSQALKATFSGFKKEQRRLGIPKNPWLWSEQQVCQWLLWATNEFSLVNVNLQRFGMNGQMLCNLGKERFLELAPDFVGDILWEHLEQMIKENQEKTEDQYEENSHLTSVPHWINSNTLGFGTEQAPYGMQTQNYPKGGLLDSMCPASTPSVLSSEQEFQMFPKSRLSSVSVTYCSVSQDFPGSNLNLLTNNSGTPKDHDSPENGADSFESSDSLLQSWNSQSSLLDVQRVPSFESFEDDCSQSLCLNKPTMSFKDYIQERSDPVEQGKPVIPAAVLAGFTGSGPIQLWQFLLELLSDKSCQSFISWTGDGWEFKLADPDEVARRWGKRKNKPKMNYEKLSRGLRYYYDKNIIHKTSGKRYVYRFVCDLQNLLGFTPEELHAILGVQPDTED
The note with it: protein: recombinant; tags: N-terminal GST; dsDNA, one strand shown. Summed up: as §1

The target of a further assay is T9, SPDEF (Homo sapiens, UniProt O95238 1-335).
T9 sequence: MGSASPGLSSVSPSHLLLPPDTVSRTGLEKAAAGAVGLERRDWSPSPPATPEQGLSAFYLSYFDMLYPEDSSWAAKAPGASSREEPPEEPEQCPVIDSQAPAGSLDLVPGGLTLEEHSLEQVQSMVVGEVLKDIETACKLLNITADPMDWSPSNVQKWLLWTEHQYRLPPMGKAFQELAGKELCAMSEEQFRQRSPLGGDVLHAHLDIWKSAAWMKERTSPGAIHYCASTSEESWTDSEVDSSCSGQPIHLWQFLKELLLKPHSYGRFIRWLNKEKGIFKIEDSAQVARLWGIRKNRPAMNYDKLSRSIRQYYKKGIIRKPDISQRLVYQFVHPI
The note with it: protein: recombinant; tags: N-terminal GST; dsDNA, one strand shown. The procedure, abridged: as §1

Another assay deals with T10, ETV7 (Homo sapiens, UniProt Q9Y603 1-341).
T10 sequence: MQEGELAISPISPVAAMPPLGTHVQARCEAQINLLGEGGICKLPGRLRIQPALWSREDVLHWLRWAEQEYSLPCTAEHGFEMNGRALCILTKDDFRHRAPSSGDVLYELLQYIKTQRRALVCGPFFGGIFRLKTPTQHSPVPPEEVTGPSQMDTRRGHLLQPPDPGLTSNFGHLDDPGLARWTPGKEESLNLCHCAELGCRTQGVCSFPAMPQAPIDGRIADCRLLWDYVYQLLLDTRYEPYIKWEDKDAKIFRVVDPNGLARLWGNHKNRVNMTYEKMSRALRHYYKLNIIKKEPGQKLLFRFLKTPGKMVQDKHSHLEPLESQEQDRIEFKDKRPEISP
The note with it: protein: recombinant; tags: N-terminal GST; dsDNA, one strand shown. Summed up:
as §1

A further assay has as its target T11, ELF5 (Homo sapiens, UniProt Q9UKW6-2 1-255).
T11 sequence: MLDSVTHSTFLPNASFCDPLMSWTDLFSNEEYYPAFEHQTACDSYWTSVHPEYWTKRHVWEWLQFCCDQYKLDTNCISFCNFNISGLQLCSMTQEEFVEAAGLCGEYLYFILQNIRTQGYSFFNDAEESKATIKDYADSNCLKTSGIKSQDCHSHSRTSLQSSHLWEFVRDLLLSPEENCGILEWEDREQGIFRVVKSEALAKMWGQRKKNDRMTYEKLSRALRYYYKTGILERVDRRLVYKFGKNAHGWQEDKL
The settings on record: protein: recombinant; tags: N-terminal GST; dsDNA, one strand shown. Summed up:
as §1

In the next assay the target is T12, ETV3 (Homo sapiens, UniProt P41162-2 1-143).
T12 sequence: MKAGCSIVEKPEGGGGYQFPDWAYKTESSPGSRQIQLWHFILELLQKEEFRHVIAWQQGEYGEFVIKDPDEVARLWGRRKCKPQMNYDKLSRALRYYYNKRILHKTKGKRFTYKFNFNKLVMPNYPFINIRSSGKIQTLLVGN
The note with it: protein: recombinant; tags: N-terminal GST; dsDNA, one strand shown. Summed up: as §1

The next assay deals with ETV6 (Homo sapiens, UniProt P41212 1-452). The settings on record: protein: recombinant; tags: N-terminal GST; dsDNA, one strand shown. The procedure, abridged: as §1
Sequence of ETV6 (P41212 whole entry): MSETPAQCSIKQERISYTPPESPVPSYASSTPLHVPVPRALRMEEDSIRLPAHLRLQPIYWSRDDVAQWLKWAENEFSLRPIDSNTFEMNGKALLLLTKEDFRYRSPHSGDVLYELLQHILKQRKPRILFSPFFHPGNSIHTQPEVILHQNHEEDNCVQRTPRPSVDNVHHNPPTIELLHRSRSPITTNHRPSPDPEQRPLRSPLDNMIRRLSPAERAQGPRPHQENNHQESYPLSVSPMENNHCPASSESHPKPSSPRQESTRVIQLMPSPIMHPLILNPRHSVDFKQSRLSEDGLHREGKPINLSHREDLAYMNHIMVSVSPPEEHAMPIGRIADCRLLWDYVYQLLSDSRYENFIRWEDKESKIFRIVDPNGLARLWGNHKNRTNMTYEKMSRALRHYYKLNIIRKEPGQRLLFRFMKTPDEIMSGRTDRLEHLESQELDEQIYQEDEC

Sequence of ELF4 (Q99607 whole entry): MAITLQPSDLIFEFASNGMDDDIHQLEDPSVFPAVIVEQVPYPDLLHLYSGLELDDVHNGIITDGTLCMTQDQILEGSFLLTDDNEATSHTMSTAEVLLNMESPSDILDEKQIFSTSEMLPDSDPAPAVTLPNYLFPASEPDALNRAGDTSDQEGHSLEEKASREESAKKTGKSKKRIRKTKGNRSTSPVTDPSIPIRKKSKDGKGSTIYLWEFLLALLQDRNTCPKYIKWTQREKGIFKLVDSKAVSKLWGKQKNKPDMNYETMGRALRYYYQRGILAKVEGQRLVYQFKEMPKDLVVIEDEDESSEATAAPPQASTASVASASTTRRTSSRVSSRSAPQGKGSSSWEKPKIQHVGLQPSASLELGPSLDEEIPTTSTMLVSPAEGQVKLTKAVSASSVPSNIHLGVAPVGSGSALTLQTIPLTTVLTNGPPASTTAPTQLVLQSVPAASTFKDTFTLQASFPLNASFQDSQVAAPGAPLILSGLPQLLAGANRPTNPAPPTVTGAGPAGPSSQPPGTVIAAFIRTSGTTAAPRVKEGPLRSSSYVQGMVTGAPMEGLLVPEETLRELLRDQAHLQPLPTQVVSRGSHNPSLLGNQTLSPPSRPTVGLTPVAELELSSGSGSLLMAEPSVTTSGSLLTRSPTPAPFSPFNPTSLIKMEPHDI
Sequence of CRX (O43186 whole entry): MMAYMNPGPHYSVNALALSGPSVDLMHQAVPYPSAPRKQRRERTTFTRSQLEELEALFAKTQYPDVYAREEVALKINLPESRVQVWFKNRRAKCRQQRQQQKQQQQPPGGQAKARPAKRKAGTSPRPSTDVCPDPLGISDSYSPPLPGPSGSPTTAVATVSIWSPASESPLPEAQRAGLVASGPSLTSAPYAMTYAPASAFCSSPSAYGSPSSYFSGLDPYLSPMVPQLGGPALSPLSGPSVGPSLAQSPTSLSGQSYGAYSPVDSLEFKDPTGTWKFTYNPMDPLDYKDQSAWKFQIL
Sequence of ETV5 (P41161 whole entry): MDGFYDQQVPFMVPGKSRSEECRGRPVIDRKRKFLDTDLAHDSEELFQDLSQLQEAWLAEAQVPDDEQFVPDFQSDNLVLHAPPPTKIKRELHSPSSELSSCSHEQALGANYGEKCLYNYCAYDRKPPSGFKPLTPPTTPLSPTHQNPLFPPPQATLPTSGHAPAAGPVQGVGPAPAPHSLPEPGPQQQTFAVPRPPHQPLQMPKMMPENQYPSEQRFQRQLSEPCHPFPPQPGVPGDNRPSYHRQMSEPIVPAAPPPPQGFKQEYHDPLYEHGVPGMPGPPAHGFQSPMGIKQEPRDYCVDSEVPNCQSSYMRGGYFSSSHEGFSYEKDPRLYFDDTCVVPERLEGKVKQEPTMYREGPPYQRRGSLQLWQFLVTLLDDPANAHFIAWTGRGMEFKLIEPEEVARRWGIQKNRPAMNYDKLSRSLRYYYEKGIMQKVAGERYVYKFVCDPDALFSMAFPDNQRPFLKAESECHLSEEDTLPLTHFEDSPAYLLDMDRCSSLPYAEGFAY
Sequence of ETV1 (P50549 whole entry): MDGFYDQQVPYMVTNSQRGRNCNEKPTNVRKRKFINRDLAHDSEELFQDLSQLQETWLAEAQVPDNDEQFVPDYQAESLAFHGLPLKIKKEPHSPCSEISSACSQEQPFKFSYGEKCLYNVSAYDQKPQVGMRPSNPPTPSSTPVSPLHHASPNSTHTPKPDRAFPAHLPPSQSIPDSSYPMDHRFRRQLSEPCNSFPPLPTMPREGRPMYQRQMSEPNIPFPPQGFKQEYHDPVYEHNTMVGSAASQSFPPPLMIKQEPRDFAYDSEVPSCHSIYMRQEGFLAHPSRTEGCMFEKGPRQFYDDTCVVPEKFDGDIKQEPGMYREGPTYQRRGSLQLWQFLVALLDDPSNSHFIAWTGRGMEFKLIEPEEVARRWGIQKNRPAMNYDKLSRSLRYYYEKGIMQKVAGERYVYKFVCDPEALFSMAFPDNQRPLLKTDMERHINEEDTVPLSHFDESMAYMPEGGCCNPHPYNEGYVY
Sequence of HSF1 (Q00613 whole entry): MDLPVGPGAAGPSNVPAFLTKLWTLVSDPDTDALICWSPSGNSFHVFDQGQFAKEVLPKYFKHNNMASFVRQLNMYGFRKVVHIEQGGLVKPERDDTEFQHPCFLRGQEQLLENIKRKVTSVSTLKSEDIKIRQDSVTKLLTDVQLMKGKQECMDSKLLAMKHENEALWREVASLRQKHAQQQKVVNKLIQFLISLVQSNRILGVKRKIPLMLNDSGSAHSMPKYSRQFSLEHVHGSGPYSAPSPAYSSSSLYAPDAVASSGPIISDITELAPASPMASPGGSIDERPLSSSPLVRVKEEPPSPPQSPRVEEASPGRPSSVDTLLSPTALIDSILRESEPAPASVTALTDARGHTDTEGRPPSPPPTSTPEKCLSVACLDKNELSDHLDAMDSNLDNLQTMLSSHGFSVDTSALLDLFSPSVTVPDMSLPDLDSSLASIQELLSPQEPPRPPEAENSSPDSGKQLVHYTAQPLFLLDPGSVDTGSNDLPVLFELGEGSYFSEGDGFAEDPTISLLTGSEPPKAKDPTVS

With AATACT, the binding signal was 1.21 fold enrichment (6-mer frequency, TF over GST control) with FEV; 1.27 fold enrichment (6-mer frequency, TF over GST control) in the assay with ETV5; 1.34 fold enrichment (6-mer frequency, TF over GST control) with HSF1; 1.25 fold enrichment (6-mer frequency, TF over GST control) with SPIC; 1.16 fold enrichment (6-mer frequency, TF over GST control) in the assay with ELF4; 1.24 fold enrichment (6-mer frequency, TF over GST control) in the assay with ELK4. The binding signal is 1.36 fold enrichment (6-mer frequency, TF over GST control) with ETV2; 1.26 fold enrichment (6-mer frequency, TF over GST control) in the assay with ELF3; 1.47 fold enrichment (6-mer frequency, TF over GST control) with CRX; 1.26 fold enrichment (6-mer frequency, TF over GST control) with ETV1; 1.19 fold enrichment (6-mer frequency, TF over GST control) with ERF; 1.24 fold enrichment (6-mer frequency, TF over GST control) with ETV3L. Further, the binding signal was 1.23 fold enrichment (6-mer frequency, TF over GST control) in the assay with ETS2; 1.15 fold enrichment (6-mer frequency, TF over GST control) in the assay with SPDEF; 1.31 fold enrichment (6-mer frequency, TF over GST control) with ETV7; 1.37 fold enrichment (6-mer frequency, TF over GST control) with ELF5; 1.28 fold enrichment (6-mer frequency, TF over GST control) in the assay with ETV3; 1.4 fold enrichment (6-mer frequency, TF over GST control) in the assay with ETV6.
